# Where “and” joins values, the source holds several entries; their conditions need not be identical. Equal entries are not always repeated. Results filed as inconclusive are left out. A call without a number means that no potency is given here. Values without a mark were called inactive. Calls of active or inactive are those of the source. Calls follow the shape of the dose curve; as a rule, active = well fitted inhibition curve with a large enough effect; inconclusive = small, poorly fitted or top-dose-only effect; inactive = flat fitted curve, though single readings scatter. Where a SMILES comes first, the peptide text is derived from it. [ ]: non-standard residue; d: D form. pGlu = O=C1CC[C@@H](C(=O)O)N1; Thz = O=C(O)[C@@H]1CSCN1
# Key:
# [1] = system: PC49; experiment: qHTS profiling for inhibitors of Plasmodium falciparum proliferation (AID 504749); conditions: P. falciparum in erythrocytes, SYBR Green DNA, 72 h; series mostly up to 28.7 µM
# How it was run: (§1)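 Readout was DNA-dye fluorescence from lysed cultures, ex 485/em 535 nm. Parasitized red cells had grown 72 h with compound; data scaled between 0.29 uM artemisinin and DMSO wells and corrected using vehicle-only plates.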
# [2] = system: SC27B; experiment: as above; conditions: P. falciparum in erythrocytes, SYBR Green DNA, 72 h; series mostly up to 28.7 µM
# How it was run: as §1
# [3] = system: TAB109; experiment: as above; conditions: P. falciparum in erythrocytes, SYBR Green DNA, 72 h; series mostly up to 28.7 µM
# How it was run: as §1
# [4] = system: TAB113; experiment: as above; conditions: P. falciparum in erythrocytes, SYBR Green DNA, 72 h; series mostly up to 28.7 µM
# How it was run: as §1
# [5] = system: TAB165; experiment: as above; conditions: P. falciparum in erythrocytes, SYBR Green DNA, 72 h; series mostly up to 28.7 µM
# How it was run: as §1
# [6] = system: W2; experiment: as above; conditions: P. falciparum in erythrocytes, SYBR Green DNA, 72 h; series mostly up to 28.7 µM
# How it was run: as §1
# [7] = system: CRL-7250; experiment: Cytotoxic Profiling of Annotated Libraries Using Quantitative High-Throughput Screening (AID 1296008); conditions: Five cell lines viability, CellTiter-Glo ATP luminescence, 48-72 h; max response: stronger effect = lower value
# How it was run: (§2)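 Cells exposed to compounds for 48 or 72 hr at 37 degrees Celsius. Viability read as ATP-coupled luminescence with CellTiter-Glo after 10 min at room temperature.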
# [8] = system: HEK293; experiment: as above; conditions: Five cell lines viability, CellTiter-Glo ATP luminescence, 48-72 h; max response: stronger effect = lower value
# How it was run: as §2
# [9] = system: HaCat; experiment: as above; conditions: Five cell lines viability, CellTiter-Glo ATP luminescence, 48-72 h; max response: stronger effect = lower value
# How it was run: as §2
# [10] = system: KB-3-1; experiment: as above; conditions: Five cell lines viability, CellTiter-Glo ATP luminescence, 48-72 h; max response: stronger effect = lower value
# How it was run: as §2
# Also: nearly all actives have a fitted effect of over 60% in size.
# Potency is read from the fitted curve at half-maximal effect.
SMILES,Potency [1],Potency [2],Potency [3],Potency [4],Potency [5],Potency [6],max response [7],max response [8],max response [9],max response [10],outcome [9],outcome [8],outcome [7],outcome [10],Potency [8],Potency [7]
CN1[C@@H]2CC[C@H]1CC(OC(=O)C(CO)c1ccccc1)C2 (some centres not stated),inactive,inactive,inactive,inactive,inactive,inactive,-9.68%,2.75%,-9.85%,-5.74% and -6.73% and 8.38%,,,,,,
O=C(O)[C@H](CC(=O)N1C[C@H]2CCCC[C@H]2C1)Cc1ccccc1,inactive,inactive,inactive,inactive,inactive,inactive,-6.27%,-22.3%,-9.54%,-7.55% and -0.116%,,,,,,
COc1cc(/C=C/C(=O)N2CCN(CC(=O)N3CCCC3)CC2)cc(OC)c1OC,inactive,inactive,inactive,inactive,inactive,inactive,-2.29%,1.99%,,,inactive,,,,,
CCOC(=O)c1ccccc1O,inactive,inactive,inactive,inactive,inactive,inactive,3.39%,,-10.3%,,,inactive,,,,
Nc1cc(-c2ccncc2)c[nH]c1=O,inactive,inactive,inactive,inactive,inactive,inactive,,1.99%,3.01%,4.08%,,,inactive,,,
CN1CCN(c2cc3c(nn2)Oc2ccccc2N3C)CC1,inactive,inactive,inactive,inactive,inactive,inactive,-2.91%,,,-19.4%,inactive,inactive,,,,
O=C1CC[C@@H](C(=O)N2CSC[C@H]2C(=O)O)N1 ([pGlu]-[Thz]-OH),inactive,inactive,inactive,inactive,inactive,inactive,-1.65%,-11.6%,2.27%,-5.47%,,,,inactive,,
CN(C)CCn1nnnc1SCC1=C(C(=O)O)N2C(=O)[C@@H](NC(=O)Cc3csc(N)n3)[C@H]2SC1,,,,,,,-7.23%,-4.49%,,-1.99%,inactive,,,,,
O=c1[nH]c2ccccc2n1CCCN1CCN(C(c2ccccc2)c2ccccc2)CC1,,,,,,6.75 µM (active),-27.4%,,-21.6%,18.6%,,,,,16.8 µM (active),
CCCSc1ccc2nc(NC(=O)OC)[nH]c2c1,inactive,inactive,inactive,inactive,inactive,,,,-6.26%,,,,,,0.75 µM (active),5.96 µM (active)
c1ccc2sc(SSc3nc4ccccc4s3)nc2c1,inactive,inactive,inactive,inactive,inactive,inactive,1.15%,3.28%,-2.36%,18.6%,,,,,,
CC(=O)c1ccc(OCC(=O)N2CCCCC2)cc1,,,,,,,2.04%,-3.89%,-0.673%,,,,,inactive,,
O=C(O)Cc1ccc(-c2ccccc2)cc1,inactive,inactive,inactive,inactive,inactive,inactive,-1.48%,-6.63%,-10.6%,,,,,,,
Cc1ccc(C(=O)c2ccc(CC(=O)O)n2C)cc1,inactive,inactive,inactive,inactive,inactive,inactive,-1.54%,-2.23%,2.78%,-6.96%,,,,,,
CC(C(=O)O)c1ccc(C(=O)c2ccccc2)s1 (configuration not stated),,,,,,,,0.794%,,0.65%,inactive,,inactive,,,
CCNC(=O)[C@H]1O[C@@H](n2cnc3c(N)nc(NCCc4ccc(CCC(=O)O)cc4)nc32)[C@H](O)[C@@H]1O,,,,,,,3.23%,,2.46%,2.49%,,inactive,,,,
CCCCCCCCCCCCCCCC(=O)OC(C)C,inactive,inactive,inactive,inactive,inactive,inactive,3.48%,-10.5%,-20.5%,12.9%,,,,,,

# Reference: PubChem BioAssay (NCATS)
